Sfp PPTase inh = qHTS Assay for Inhibitors of Bacillus subtilis Sfp phosphopantetheinyl transferase (PPTase); AID 1490, 2009; actives 3.5% (n = 310,000); Biochemical Sfp PPTase activity, qHTS; Potency, µM, without a hit: largest response in the series, negative = inhibition, actives largely listed as inhibitors; 4'-phosphopantetheinyl transferase ffp (Bacillus subtilis), Q9F4F7;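 further: the enzyme is Sfp with the accession as filed and its product quenches rhodamine fluorescence; potency means the concentration at half of the fitted maximal effect; 0% = enzyme reaction without inhibitor and -100% = no enzyme wells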
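Fluorescence-quenching assay with 15 nM Sfp, 5 uM rhodamine-CoA and 12.5 uM BHQ-2-labelled ybbR peptide in pH 7.6 Hepes/MgCl2 buffer. Enzyme was pre-incubated with compound for 15 min at room temperature. Rate was taken from the 30-min fluorescence change (525/598 nm).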
Mm-Cpn inhibitor = Inhibitors of TCP-1 ring complex (TRiC) of Methanococcus maripaludis (MmCpn): qHTS | Chaperonin Mm-Cpn (Methanococcus maripaludis) | purified Mm-Cpn ATPase, ADP Transcreener TR-FRET | Potency, µM (highest dose often 76.9 µM), without a hit: at the top dose activity, negative = inhibition, hits mostly inhibitors | actives 0.031% (n = 330,000) | AID 504842, 2011; further: potency means the concentration at half of the fitted maximal effect; nearly all actives have a fitted effect of over 80% in size
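Quantitative HTS used 25 nM Mm-CPN and 10 uM ATP in magnesium/KCl Tris buffer, pH 7.4, with 1 mM DTT. Hydrolysis ran 30 min at 37°C; ADP was read by HTRF.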
CCT chaperon mod = High-Throughput Screening for Modulators of Cytosolic Chaperonin Activity | purified chaperonin ATPase assay, HTRF ADP detection, 30 min | activity change, % (no concentration beside the values), hits read low | actives 0.3% (n = 360,000); in the data active means activity change below about -30%
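TRiC (40 or 20 nM final, by batch activity) in 30 mM Tris pH 7.4, 100 mM KCl, 5 mM MgCl2, 1 mM DTT was treated with compound at 76 uM single dose, then 10 uM ATP, 30 min at 37 °C. ADP was read by HTRF Transcreener.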
VDR inhibitor = Inhibitors of the vitamin D receptor (VDR): qHTS; Vitamin D3 receptor (Homo sapiens), P11473; VDR-SRC2-3 peptide fluorescence polarization, 2 h; Potency, µM, for the others: max response, negative = inhibition, most hits filed as inhibitors; actives 0.93% (n = 400,000); AID 504847, 2011; further: potency means the concentration at half of the fitted maximal effect
Target sequence (P11473 whole entry, looked up): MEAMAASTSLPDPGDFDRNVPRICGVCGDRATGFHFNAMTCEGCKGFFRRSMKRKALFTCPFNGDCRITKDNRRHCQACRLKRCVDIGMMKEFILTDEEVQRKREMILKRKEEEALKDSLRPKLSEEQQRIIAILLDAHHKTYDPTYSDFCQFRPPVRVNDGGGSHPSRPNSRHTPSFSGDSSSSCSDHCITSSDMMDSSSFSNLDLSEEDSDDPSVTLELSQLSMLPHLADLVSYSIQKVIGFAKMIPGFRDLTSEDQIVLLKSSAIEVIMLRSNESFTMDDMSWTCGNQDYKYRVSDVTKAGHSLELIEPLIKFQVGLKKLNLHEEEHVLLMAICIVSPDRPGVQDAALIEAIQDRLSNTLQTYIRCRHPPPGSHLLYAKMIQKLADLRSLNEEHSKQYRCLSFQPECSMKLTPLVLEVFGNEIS
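Reagent solutions, kept cold and dark, are dispensed first; compounds are then pinned in at 23 nl, plates briefly spun, and incubated 2 h at ambient temperature. Inhibition of VDR–SRC2-3 peptide binding is read by fluorescence polarization.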
G9a block = qHTS Assay for Inhibitors of Histone Lysine Methyltransferase G9a; Histone-lysine N-methyltransferase EHMT2 (Homo sapiens), Q96KQ7; G9a H3K9 monomethylation, AlphaScreen, 2 h; actives 8.8% (n = 350,000); Potency, µM (highest dose often 102 µM), without a hit: at the highest dose activity, negative = inhibition, most hits filed as inhibitors; further: potency means the concentration at half of the fitted maximal effect; nearly all actives have a fitted effect of over 75% in size
Target sequence (Q96KQ7 913-1193 limits assumed): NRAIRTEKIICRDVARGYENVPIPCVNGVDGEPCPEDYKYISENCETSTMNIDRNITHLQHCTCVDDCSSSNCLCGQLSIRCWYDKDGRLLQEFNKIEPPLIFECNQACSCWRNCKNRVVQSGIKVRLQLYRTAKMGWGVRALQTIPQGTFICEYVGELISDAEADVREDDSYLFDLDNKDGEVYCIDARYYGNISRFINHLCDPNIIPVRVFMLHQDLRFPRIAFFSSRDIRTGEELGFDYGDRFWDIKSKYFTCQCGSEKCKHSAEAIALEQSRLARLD
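Signal arises when biotinylated H3K9 peptide, once monomethylated, bridges streptavidin donor and antibody-captured acceptor beads. Enzyme at 20 nM was preincubated 15 min with test compounds; peptide 500 nM and SAM 20 uM then reacted for 2 h.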
PLK1 PBD inh = qHTS for Inhibitors of PLK1-PDB (polo-like kinase 1 - polo-box domain): Primary Screen; Serine/threonine-protein kinase PLK1 (Homo sapiens), P53350; Plk1 PBD binding of FITC phosphopeptide, fluorescence polarization; Potency, µM, without a hit: max response, negative = inhibition, usual class: inhibitors; actives 2.8% (n = 360,000); AID 720504, 2013; further: potency means the concentration at half of the fitted maximal effect; series mostly up to about 57 µM; nearly all actives have a fitted effect of over 65% in size
An asterisk follows results filed as active; ? = inconclusive; · = no result given; [ ] = remark or other dose. This is a sample that favours compounds with a hit; in the whole collection about 10% have one here. Unless noted, the call rests on the fitted dose curve; in most records, active means well fitted curve in the direction sought with a large enough effect; inconclusive means small, poorly fitted or top-dose-only effect, or another doubt; inactive means no such curve, though single readings can be large; an effect the other way counts as inactive or inconclusive. Unless noted, on the % scale 0 is the no-effect control and ±100 the full control effect.

SMILES	Sfp PPTase inh	Mm-Cpn inhibitor	CCT chaperon mod	VDR inhibitor	G9a block	PLK1 PBD inh
NCCC[C@@H](CC(=O)N[C@@H]1CCNC[C@H]1C(=O)N[C@H](CC(=O)N[C@@H](CCC(=O)O)CC(=O)O)Cc1ccccc1)NC(=O)C[C@H](Cc1c[nH]c2ccccc12)NC(=O)[C@@H]1CCCC[C@H]1N	4.5%	·	·	-1.1%	·	·
C(=N\N1CCN(Cc2cccc3ccccc23)CC1)/c1cccs1	0.4%	1.5%	-0.9	19.5%	50.1µM*	-8.5%
CCOc1ccc(Nc2n[nH]c(=S)s2)cc1	-24.9%	-1.1%	-1.3	-10.4%	-149.6%	?
CCCCCc1ccc(OCCCC[n+]2ccc(C)cc2)c(CCCCC)c1	50.1µM*	-1.5%	-3.4	0.0%	·	-12.3%
COc1ccc(NC(=O)CN2C(=O)CCn3nc(-c4cccn4C)cc32)cc1Cl	·	·	·	14.6%	?	·
O=c1ccc2cc(S(=O)(=O)N3CCN(c4ccccc4F)CC3)ccc2o1	7.0%	0.4%	-2.2	-2.8%	-12.2%	-12.0%
CCS(=O)(=O)N1CCC(N2CCC(C)CC2)CC1	-28.3%	-1.4%	1.3	-7.0%	8.91µM*	-5.3%
Cc1ccc(CN(C)C(=O)C2CCCN2C(=O)c2cccs2)o1 (stereo not drawn)	35.5µM*	-0.9%	2.1	-6.6%	44.7µM*	-26.5%
COc1ccc(S(=O)(=O)c2c(Nc3c(C)cccc3C)sc(C(=O)c3ccc4c(c3)OCO4)c2N)cc1	·	·	·	-3.1%	10.6%[59 µM]	·
Cc1ccccc1/C=N\NC(=O)c1csnn1	14.1µM*	-0.7%	-0.8	16.3%	?	-0.5%
Cc1ccc(CNC(=O)CCS(=O)(=O)c2cc3c(cc2Cl)NC(=O)CO3)cc1	8.9%	-1.5%	0.5	?	5.6%[59 µM]	26.7µM*
O=c1[nH]c(SCc2ccc(F)cc2)nc2c1CCCC2	·	·	·	13.6%	?	·
Cc1c2cnn(-c3ccccc3)c(=O)c2c(C)n1CC(=O)NCc1ccccc1	·	·	·	-0.6%	-3.4%[59 µM]	·
CCOC(=O)c1c(NC(=O)c2ccccc2C(=O)O)sc2c1CCCC2	13.4%	-0.6%	0.2	-2.6%	3.7%	-18.1%
CCOc1ccccc1CNn1cnnc1	·	·	0.4	-1.1%	·	4.1%
O=C(c1cccs1)N1CCCc2cc(NS(=O)(=O)c3cc(F)ccc3F)ccc21	·	·	·	-9.6%	2.8%[59 µM]	·
O=C(O)c1cnc(-c2ccccc2)nc1Sc1cccc(Cl)c1	-2.4%	2.1%	-0.5	-3.8%	0.0%[59 µM]	29.9µM*
C=CCn1c(COC)nnc1SCC(=O)c1ccc(F)cc1	?	0.5%	-1.9	?	3.55µM*	-16.3%
CC(C)CC(=O)N1CCN(C(=O)CCC2CCCC2)CC1	7.7%	1.3%	-1.6	-10.4%	6.0%[59 µM]	26.7µM*
C[C@H]1CC[C@H]2C(=O)N3[C@H](c4cccc(N5CCCC5=O)c4)[C@@H](C)CC[C@H]3C(=O)N2[C@@H]1c1cccc(N2CCCC2=O)c1	-17.4%	1.1%	·	·	50.1µM*	-10.4%
CCOC(=O)C1Cc2cc3c(cc2C1=O)CC(C(=O)OCC)C3=O (stereo not drawn)	9.6%	-7.4%	·	·	35.5µM*	·
C#CCNC(=O)c1cc(-c2ccccc2)sc1N	·	·	·	·	·	-9.2%
COc1cc(NC(=O)CN2C(=O)c3ccccc3Sc3ccc(C(=O)N4CCCC4)cc32)cc(OC)c1	·	·	·	11.1%	?	·
Fc1cc2nccnc2cc1N1CCSCC1	13.1%	1.6%	-3.4	-0.4%	30.4%[12.7 µM]	-5.5%
O=C(O)c1ccc(/C=N/O)cc1	4.1%	-3.0%	0.0	-13.8%	·	-5.0%
SMILES	Sfp PPTase inh	Mm-Cpn inhibitor	CCT chaperon mod	VDR inhibitor	G9a block	PLK1 PBD inh
CC(=O)c1ccccc1OCC(O)CN1CCN(c2ccccn2)CC1 (stereo not drawn)	5.4%	1.0%	0.2	-11.0%	·	-9.8%
CC(/C=C/c1ccc(N(C)C)cc1)=N/N=C1/NC(=O)CC(C(=O)Nc2ccc(Cl)cc2)S1 (stereo not drawn)	4.9%	-1.4%	1.9	6.8%	31.6µM*	-0.2%
CCOc1cc(C2C(C(=O)OC)=C(C)NC3=C2C(=O)c2ccccc23)c(Br)cc1OC (stereo not drawn)	·	·	·	-3.5%	-7.8%[59 µM]	·
CC(=O)c1c(C)n(-c2cccc(Cl)c2)c2ccc(O)cc12	-17.6%	0.5%	-0.2	8.5%	35.5µM*	-5.5%
CC1CN(C(=O)N2CCC(C(=O)NCCCc3ccccc3)CC2)c2ccccc2O1 (stereo not drawn)	·	·	·	13.5%	-5.0%[59 µM]	·
CNCCCNC(=O)c1ccc(/C=N/O)nc1	79.4µM*	2.1%	-6.1	16.9%	?	-12.7%
Cn1c(=O)c2c([nH]c(=O)n2Cc2ccc(Cl)cc2Cl)n(C)c1=O	·	·	·	-10.6%	-3.7%[59 µM]	·
Cc1ccc(-c2cc(C(=O)NCc3cccnc3)no2)cc1	8.6%	-5.0%	-1.2	5.5%	?	-1.5%
COc1ccc(N(C)C(=O)c2nn(-c3ccc(C)cc3)c(=O)n(C)c2=O)c(OC)c1	·	·	·	7.7%	-10.9%[59 µM]	·
CN1C(=O)NC(c2ccc(O)cc2)C2=C1CN(c1ccccc1)C2=O (stereo not drawn)	7.4%	1.2%	-3.8	?	·	23.8µM*
COc1ccc(NC(=O)c2ccc(-c3ccc(-c4noc(C)n4)cc3C)cc2)cc1N1CCN(C)CC1	31.6µM*	1.2%	-4.1	10.9%	25.1µM*	-9.3%
Cc1cc(Nc2cccc(C(F)(F)F)c2)nc2ccc(NC(=O)c3cccnc3)cc12	·	·	·	-1.1%	17.6%[59 µM]	·
Cc1cccc(/C=N/n2c(-c3cc(-c4ccccc4)n[nH]3)n[nH]c2=S)c1	?	-1.7%	0.0	-2.5%	1.58µM*	-24.7%
CCn1cc(/C=C(/C#N)S(=O)(=O)c2ccccc2)cn1	-8.7%	-5.2%	4.2	-0.9%	?	-1.0%
O=C(NCCCN1CCN(Cc2ccccc2)CC1)C1CCN(c2nnc(-n3cccc3)s2)CC1	3.4%	-0.9%	-2.9	10.8%	-9.7%	-6.8%
CCC(c1nnnn1Cc1ccc2c(c1)OCO2)N1CCN(c2ccc(F)cc2)CC1 (stereo not drawn)	1.8%	0.2%	0.8	5.7%	-13.5%[59 µM]	-10.3%
Nc1nc(N2CCCCC2)nc2ccccc12	4.1%	-0.1%	-1.7	-3.0%	50.1µM*	-7.9%
CCC(=O)Nc1nc(C)c(-c2csc(Nc3cccc(C(=O)O)c3)n2)s1	20µM*	-15.5%	-4.4	0.4%	44.7µM*	?
O=C(Cn1cnc([N+](=O)[O-])c1)Nc1ccc(F)c(Cl)c1	-18.8%	0.3%	4.1	11.4%	50.1µM*	?
O=C(CC1Nc2cccc3cccc(c23)NC1=O)Nc1ccccc1 (stereo not drawn)	17.8µM*	-6.9%	1.5	2.5%	2.9%[59 µM]	-6.8%
